These results are taken from PubChem BioAssay (NCI).

Holding throughout (assay): NCI-60 one-dose screen, 48 h (100 = growth as untreated, 0 = no growth, -100 = all killed)
Common to all, as to settings: 10 µM unless noted

Test [1] deals with EKVX NSCLC.
The test system of test [2] is SN12C renal.
The test system of test [3] is UO-31 renal.
The subject of test [4] is ACHN renal.
The test system of test [5] is CAKI-1 renal.
The subject of test [6] is A498 renal.
In test [7] the test system is CCRF-CEM leukemia.
The subject of test [8] is MOLT-4 leukemia.
Test [9] relates to RPMI-8226 leukemia.
Test [10] deals with OVCAR-8 ovarian.
The test system of test [11] is OVCAR-5 ovarian.
The subject of test [12] is OVCAR-4 ovarian.
In test [13] the test system is SK-OV-3 ovarian.
Test [14] concerns IGROV1 ovarian.
Test [15] concerns OVCAR-3 ovarian.
For test [16], the system named is HS 578T breast.
Test [17] deals with NCI/ADR-RES ovarian.
Test [18] relates to T-47D breast.
In test [19] the test system is SR leukemia.

Molecules are shown by their SMILES. This is part of a sample that, as a whole, favours compounds with a hit. Of some 83,000 tested, about 20% had one in any assay.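 Plates (96-well) were seeded with cells, treated with compound at one concentration, and incubated for 48 hours before percent growth was determined.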 Values without a mark were called inactive. Active and inactive are the calls of the source. The calls were made as follows: active = growth percent below 10; inactive = the rest.

On to `Cc1ccc2ccc3ccc(C)nc3c2n1.Cc1ccc2ccc3ccc(C)nc3c2n1.Oc1c(Cl)cc(Cl)c2ccc(CN3CCCCC3)nc12.[Ru]`, for which the growth in [1] is -64.9% (active); in [2] it was -64.9% (active); in test [3] it was -89.8% (active); in test [4], -95.6% (active); in test [5], -77.7% (active); in test [6], -88.7% (active). Further, the growth is -47.9% (active) in test [7]; -52.7% (active) in test [8]; -46% (active) in test [9]; -75.4% (active) in [10]; -72% (active) in [11]; -45.8% (active) in test [12]. Also, the growth in test [13] is -72.6% (active); in test [14], -58.4% (active); in [15], -95.3% (active); in [16], -42.4% (active); in test [17], -24.4% (active); in [18], -55.8% (active).
For the molecule `CC(C)Sc1nc(Nc2ccc(S(N)(=O)=O)cc2)c(C#N)c(-c2ccc(F)cc2)n1`, the growth was 50.9% in test [1]; 36.6% in [7]; 49.9% in test [8]; -36.9% (active) in test [19]; 58.1% in [9]; 67.3% in test [11]. Moreover, in [17], the growth is 32.5%.
For the molecule `CS(=O)(=O)c1ccc(-c2nc3ccccn3c2/C=N/Nc2nc(-c3ccc(Br)cc3)cs2)cc1`, the growth is 97.8% in [1]; 103% in test [2]; 84.8% in test [3]; 103% in test [4]; 96.9% in test [5]; 78% in test [6]. Besides, the growth was 90.8% in test [7]; 94% in test [8]; 95.1% in [19]; 94.1% in test [9]; 110% in test [11]; 107% in [12]. Moreover, the growth is 111% in test [14]; 139% in test [15]; 112% in test [16]; 107% in [17]; 94% in test [18].
Regarding `O=C1/C(=C/C2=Cc3ccccc3OC2)SC(=S)N1c1ccc(F)cc1`, the growth in [1] is 94.7%; in test [2] it was 93%; in [3] it was 86.3%; in test [4], 76%; in [6] it was 71.6%; in test [7], 109%. For the same molecule, the growth is 108% in test [8]; 97.2% in test [19]; 104% in test [9]; 105% in test [10]; 100% in test [11]; 96.1% in test [12]. The growth was 108% in test [13]; 95.9% in [14]; 109% in test [15]; 99.2% in test [16]; 108% in [17]; 87.7% in test [18].
